Inconclusive results are not listed. Active and inactive are the calls of the source. The calls were made as follows: active = hit-call score of the fitted dose curve at least 0.9, where 1 is the maximum; inconclusive = response in the unintended direction; inactive = score below 0.9.

human Interleukin-1 Receptor-Associated Kinase 4 (IRAK4), IRAK4 (gene 51135), sequence (Q9NWZ3 whole entry, looked up): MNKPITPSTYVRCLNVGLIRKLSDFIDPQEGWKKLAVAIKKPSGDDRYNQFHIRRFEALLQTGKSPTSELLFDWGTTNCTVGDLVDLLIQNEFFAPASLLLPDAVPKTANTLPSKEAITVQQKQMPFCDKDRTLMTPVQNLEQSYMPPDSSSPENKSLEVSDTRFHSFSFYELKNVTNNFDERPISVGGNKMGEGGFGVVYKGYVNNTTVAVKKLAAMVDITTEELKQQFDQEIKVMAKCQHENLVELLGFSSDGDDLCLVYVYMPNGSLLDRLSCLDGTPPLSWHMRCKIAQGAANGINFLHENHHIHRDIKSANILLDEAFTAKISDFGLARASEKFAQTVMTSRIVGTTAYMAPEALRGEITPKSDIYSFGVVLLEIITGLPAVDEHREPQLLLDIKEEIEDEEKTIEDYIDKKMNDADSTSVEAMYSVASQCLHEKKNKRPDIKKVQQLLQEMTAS

This test concerns the target human Interleukin-1 Receptor-Associated Kinase 4 (IRAK4), IRAK4 (gene 51135) (UniProt Q9NWZ3). The test can be described thus: NVS_ENZ_hIRAK4: NovaScreen (NVS) Enzymatic Assay for human Interleukin-1 Receptor-Associated Kinase 4 (IRAK4). Here is the method:
NVS_ENZ_hIRAK4 is a biochemical, single-readout assay that uses extracted gene-proteins in a cell-free assay. Measurements were taken 1 hour after chemical dosing in a 384-well plate.NVS_ENZ_hIRAK4 is one of one assay component(s) measured or calculated from the NVS_ENZ_hIRAK4 assay. It is designed to make measurements of enzyme activity, a form of enzyme reporter, as detected with fluorescence intensity signals by Fluorescence and electrophoretic mobility shift technology.Data from the assay component NVS_ENZ_hIRAK4 was analyzed into 1 assay endpoint. This assay endpoint, NVS_ENZ_hIRAK4, was analyzed in the positive analysis fitting direction relative to DMSO as the negative control and baseline of activity. Using a type of enzyme reporter, loss-of-signal activity can be used to understand changes in the enzymatic activity as they relate to the gene IRAK4. Furthermore, this assay endpoint can be referred to as a primary readout, because this assay has produced […] where this one serves a enzymatic activity function. To generalize the intended target to other relatable targets, this assay endpoint is annotated to the kinase intended target family, where the subfamily is […].
Binding assays used specific radioligands (tritiated, iodinated) with non-radioactive competitive displacement ligands in agonist or antagonist protocols (as indicated) and various reference compounds and inhibitors to titrate specific binding to receptors and transporters. Most enzyme assays (CYPs, kinases, phosphatases, proteases, HDACs) used recombinant protein and specific substrates (fluorescence mostly, some colorimetric and radioactive) and inhibitors, followed by a biochemical separation of substrate and product. All assays for the biochemical HTS were initially run in duplicate at a single concentration (10 uM for CYP450 assays and 25 uM for all others). Assay-chemical combinations meeting a pre-defined threshold (e.g., 30% inhibition and other criteria defined below) were then run in singleton concentration-response format with maximum concentration of 20 uM for CYPs and 50 uM for all others. Each assay was run with positive and negative controls, and concurrent controls on every plate. The follow-up (secondary) screen tested active chemical-pairs in concentration series, as well as a few additional assays not tested in the primary screen, some selected negative inactives, and several cases re-run in the concentration series for confirmatory purposes.
Regarding `CCOC(=O)C(Cl)Cc1cc(-n2nc(C)n(C(F)F)c2=O)c(F)cc1Cl` (stereo not given), the outcome was inactive.
Under `COP(=S)(OC)Oc1ccc([N+](=O)[O-])cc1` stands “inactive”.
Regarding `CNC(=S)S`, the result was inactive.
On to `CCCCNC(=O)OCC#CI`, for which the result was inactive.
As for `Cc1ccc(N=CN(C)C=Nc2ccc(C)cc2C)c(C)c1`, the molecule was classed as inactive.

The values are drawn from PubChem BioAssay AID2283166 (EPA ToxCast).
